This excerpt belongs to a sample that is enriched for hits.
CD40 NFkB inh = CD40 pathway inhibition in BL2 cells | BL2 NF-kB luciferase reporter, CD40L-induced, 4 h | inhibition, % at 10 µM | hit rate 0.94% among 83,000;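 active means mean inhibition of at least 50% with a set share of replicates also reaching that level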;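 further: 0% = neutral control wells and 100% = IKK inhibitor VII at 50 µM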
Numbers without * were called inactive; ! = not active in a repeat; [ ] = another dose, or the depositor's remark.

SMILES	CD40 NFkB inh
O=C(C[C@H]1C[C@@H]2c3cc(NC(=O)Nc4ccccc4F)ccc3O[C@@H]2[C@@H](CO)O1)NC1CCCC1	-20.6
CCC(=O)N1CC[C@H]2[C@H](CO)Nc3ccc(C#Cc4cccnc4)cc3[C@H]21	-15.4[25 µM]
CNC[C@@H]1Oc2ccc(N)cc2C(=O)N(C)C[C@@H]1C	4.4
N#C[C@@H]1[C@@H](c2ccccc2C2=CCCCC2)[C@H](CO)N1S(=O)(=O)c1ccccc1	6.1[25 µM]
Nc1ccc(-c2cccc3c(=O)cc(N4CCOCC4)oc23)cc1	57.5*[25 µM]
O=C(c1ccc(F)cc1)N1CC[C@@H]2[C@@H](CO)Nc3ccc(-c4ccccc4F)cc3[C@@H]21	-10.8[25 µM]
CC(=O)N1[C@@H]2CN(C(=O)NC(C)C)C[C@H]1C2c1ccc(Br)cc1 (some centres not stated)	-41.5
Cc1ccccc1-c1ccc(C2[C@@H]3CN(Cc4cccnc4)C[C@H]2N3)cc1 (some centres not stated)	-12.1
C[C@H](CO)N1C[C@H](C)[C@H](CN(C)Cc2ccccc2C(F)(F)F)OCc2ccccc2-c2ccccc2C1=O	44.7[25 µM]
c1c2c(cc3sc(N4CCOCC4)nc13)OCCO2	87.5*
COc1ccc(NC(=O)N[C@@H]2CC[C@H](CCNC(=O)CCN3CCCCC3)O[C@@H]2CO)cc1	18.9
CC12CN3CC(C)(CN(C1)C3c1ccc([N+](=O)[O-])o1)C2 (configuration not stated)	-5.0
CCOC(=O)C1CCN(Cc2ccc(O)c3ncccc23)CC1	103.2*
C[C@@H]1CN([C@H](C)CO)C(=O)c2ccccc2-c2ccccc2CO[C@@H]1CN(C)Cc1ccccc1C(F)(F)F	82.6*[25 µM]
COc1ccc(OCCOC(=O)c2cccs2)cc1	-17.4
Cc1ccc(-c2nnc(-c3ccc4c(c3)OCO4)o2)cc1	-65.1
O=C(c1ccccc1F)N1C[C@@H]2[C@H](c3ccccc31)[C@@H](CO)N2C(=O)Nc1ccccc1	7.5[25 µM]
N#Cc1cccc(-c2ccc3c(c2)[C@@H]2[C@@H](CCN2C(=O)CN2CCOCC2)[C@H](CO)N3)c1	-12.2[25 µM]
COCC#Cc1ccc([C@@H]2[C@@H](CO)N3C(=O)CN(C(=O)C4CCCC4)C[C@H]23)cc1	-3.9
COc1cccc(S(=O)(=O)N(C)C[C@@H]2OCc3ccccc3-c3c(n(C)c4ccccc34)C(=O)N([C@H](C)CO)C[C@H]2C)c1	64.2*[25 µM]
COc1ccc(NC(=O)COC(=O)Cc2c[nH]c3ccccc23)cc1Cl	-3.1
C[C@H](CO)N1C[C@H](C)[C@H](CN(C)C(=O)c2ccncc2)OCCCC[C@H](C)Oc2ccc(NS(=O)(=O)c3cccs3)cc2C1=O	-12.3[25 µM]
COc1ccc(S(=O)(=O)N(C)C[C@@H]2Oc3ccc(NC(=O)Nc4ccc(C(F)(F)F)cc4)cc3C(=O)N([C@H](C)CO)C[C@@H]2C)cc1	37.6[25 µM]
COc1ccc2oc(C(=O)NCCc3ccccc3)c(C)c2c1	58.0*
Cc1ccc(S(=O)(=O)c2ccc([N+](=O)[O-])o2)cc1	109.3*
SMILES	CD40 NFkB inh
Cc1ccc(OC(=O)N(C)C[C@@H]2OCc3cn(nn3)CCCC(=O)N([C@H](C)CO)C[C@@H]2C)cc1	-2.7
COc1ccc(NC(=O)Nc2nc(C(N)CC(C)C)cs2)cc1 (configuration not stated)	2.3
COc1ccc(S(=O)(=O)N(C)C[C@H]2OCc3ccccc3-c3c(n(C)c4ccccc34)C(=O)N([C@H](C)CO)C[C@@H]2C)cc1	14.2
CC(=O)Nc1ccc(S(=O)(=O)N(CCCN2CCOCC2)Cc2cccs2)cc1	3.1
N#C[C@H]1[C@H](c2ccccc2-c2ccccc2)[C@@H](CO)N1C(=O)Cc1ccncc1	5.5[25 µM]
CCOC(=O)c1cc2c(ccn2C)n1Cc1ccc(Cl)cc1	9.6
CCC(=O)N1CC2(C1)[C@@H](c1ccc(-c3ccc(F)cc3)cc1)[C@H](CO)N2C(C)=O	-11.2[25 µM]
COC(=O)C1CC2=CC(=O)CCC2(C)C23OC2CC2(C)C(CCC24CCC(=O)O4)C13 (configuration not stated)	1.7[25 µM]
CC1(C)CC(NCc2ccncc2)CC(C)(C)N1	5.1
Cc1ccc(S(=O)(=O)CCC(=O)N(CCCN2CCOCC2)c2nc3ccccc3s2)cc1	95.5*
CO[C@H](CN(C)S(=O)(=O)c1ccc(Cl)cc1)[C@H](C)CN([C@@H](C)CO)S(=O)(=O)c1cccc(Cl)c1	4.2
N#C[C@@H]1[C@H](c2ccc(C#Cc3ccc(F)cc3)cc2)[C@@H](CO)N1C(=O)C1CCCC1	87.4*
Cc1ccnc(Sc2ccc([N+](=O)[O-])cn2)n1	-15.3
CNC[C@@H]1Oc2ccc(NC(C)=O)cc2C(=O)N(C)C[C@@H]1C	0.5
O=C1CN(S(=O)(=O)Cc2ccccc2)C[C@H]2[C@@H](c3ccc(C#Cc4ccccc4)cc3)[C@@H](CO)N12	18.5[25 µM]
COc1c(C)c2c(c(O)c1C/C=C(/C)CCC(=O)O)C(=O)OC2	-8.9[25 µM]
O=C(C[C@H]1CC[C@@H]2[C@H](COC[C@H](O)CN2C(=O)c2cccnc2)O1)NC1Cc2ccccc2C1	-3.0
O=C(Nc1ccccn1)c1ccc2nc(-c3ccccc3)c(-c3ccccc3)nc2c1	-2.5
Cc1cc(NC(=O)c2ccc(F)cc2)no1	-20.8
CC(C)C#Cc1ccc([C@H]2[C@H]3CN(C(=O)NC4CCCCC4)CC(=O)N3[C@H]2CO)cc1	0.4
O=C1NC2c3c(I)sc(I)c3C(=O)C2O1 (configuration not stated)	101.1*
COc1ccc(-c2cccc(NC(=O)c3ccco3)c2)nn1	-10.1
Cc1ccc2ncccc2c1[N+](=O)[O-]	5.6
O=C(C[C@@H]1CC[C@@H]2NC[C@@H](O)COC[C@H]2O1)NCCN1CCCC1	0.7
CCS(=O)(=O)N1Cc2ccccc2CC1C(=O)Nc1nc2ccccc2[nH]1 (configuration not stated)	-82.8
SMILES	CD40 NFkB inh
CN1[C@@H]2c3ccc(/C=C/c4ccccc4)c(=O)n3C[C@@H]2[C@@H](CO)[C@@H]1C(=O)NC1CCC1	-12.2
O=S(=O)(c1ccccc1)N1[C@@H]2CNC[C@H]1C2c1ccc(/C=C/c2ccccc2)cc1 (some centres not stated)	50.9*!
COc1ccc(NC(=O)c2ccccc2NC(=O)c2ccco2)cc1	-7.7
CC(=O)N(C)C[C@H]1Oc2c(NS(C)(=O)=O)cccc2C(=O)N(C)C[C@@H]1C	-2.7
N#CC1(NC(=O)Cn2ncc(Cl)c(Cl)c2=O)CCCCC1	119.3*
CCCNC(=O)N1[C@H](C#N)[C@H](c2ccc(C3=CCCCC3)cc2)[C@@H]1CO	61.0*[25 µM]
CC=Cc1ccc2n(c1=O)C[C@H]1[C@H](CO)[C@@H](C(=O)NC3CCC3)[C@@H]2N1Cc1ccncc1 (mixture of isomers)	-3.6
COc1ccc(C(=O)[C@H]2[C@H]3C(=O)N(c4ccccc4)C(=O)[C@H]3C3C=CC=NN32)cc1 (some centres not stated)	-44.8
CC(=O)N(C)C[C@@H]1Oc2c(NS(C)(=O)=O)cccc2C(=O)N(C)C[C@H]1C	2.7
COC(=O)C12OCC34C(CC5C(C)=C(O)C(=O)CC5(C)C3C(O)C1O)OC(=O)C(OC(=O)C=C(C)C)C24 (configuration not stated)	103.1*
CCCN(CC(=O)Nc1ccccc1OC)C(=O)c1ccccn1	-1.9
